Screening results from PubChem BioAssay.
TDP1 inh = inhibitors of human tyrosyl-DNA phosphodiesterase TDP1; recombinant TDP1, AlphaScreen DNA substrate cleavage; Potency, µM (titrated, usually from 130 µM), for the others: top-dose activity change, negative = inhibition, actives largely listed as inhibitors; 350,000 compounds, 0.28% hits; AID 485290; also: potency is read from the fitted curve at half-maximal effect; % is scaled to controls: 0 for no effect and ±100 for the full control effect; nearly all actives have a fitted effect of over 40% in size
Target sequence (Q9NUW8 whole entry, looked up): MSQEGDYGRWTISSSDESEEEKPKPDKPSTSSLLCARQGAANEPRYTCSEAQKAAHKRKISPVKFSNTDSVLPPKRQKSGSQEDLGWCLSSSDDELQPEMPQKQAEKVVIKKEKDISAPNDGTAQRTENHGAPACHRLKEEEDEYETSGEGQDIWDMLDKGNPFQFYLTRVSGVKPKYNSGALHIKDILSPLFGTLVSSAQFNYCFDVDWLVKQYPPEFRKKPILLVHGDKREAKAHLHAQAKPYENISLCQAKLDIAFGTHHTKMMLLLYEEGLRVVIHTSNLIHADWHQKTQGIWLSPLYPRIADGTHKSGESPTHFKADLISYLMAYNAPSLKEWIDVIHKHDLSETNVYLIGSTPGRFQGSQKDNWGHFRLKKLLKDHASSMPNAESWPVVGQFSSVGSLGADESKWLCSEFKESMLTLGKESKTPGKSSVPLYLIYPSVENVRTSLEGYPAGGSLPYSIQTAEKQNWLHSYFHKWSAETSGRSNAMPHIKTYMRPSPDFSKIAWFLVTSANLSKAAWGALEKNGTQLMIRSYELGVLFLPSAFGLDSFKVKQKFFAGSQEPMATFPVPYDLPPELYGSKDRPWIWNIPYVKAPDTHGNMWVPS
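Compounds were preincubated with Tdp1 (1 nM final) for 15 min at room temperature before substrate (15 nM final) started a 5 min reaction; beads (10 ug/ml final) were then added for 10 min before AlphaScreen detection.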
HepG2 viability = kills HepG2 cells in TGF-b inhibitor counter-screen; HepG2 CAGA-GFP viability, ATP luminescence, 18 h; Potency, µM (highest dose often 46.1 µM), for the others: top-dose activity change, negative = cytotoxicity, actives largely listed as cytotoxic; 410,000 compounds, 0.76% hits; also: potency is read from the fitted curve at half-maximal effect
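CellTiter-Glo luminescence gave cytotoxicity after 18 hours at 37 degrees C. The cells were HepG2 CAGA-GFP in 1% FBS DMEM, stimulated with 500 pg/mL TGF-beta after compound addition. %Activity was normalised to no-cell wells (complete cell-killing) and DMSO (no toxicity), and curves were fitted and classified.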
IL-1B inflam inh = inhibitors of inflammasome signaling (IL-1 beta secretion); 360,000 compounds, 4.7% hits; THP-1 LPS/ATP IL-1B secretion, AlphaLISA, 16 h; active compounds read low; activity change, % at 57.5 µM; in the data active = activity change below about -50%; inconclusive = mostly about -30% to -49%; also: % is scaled to controls: 0 for no effect and ±100 for the full control effect
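Secreted IL-1B measured by AlphaLISA bead assay after 16 h compound exposure of THP-1 cells; compounds (final up to 57.5 uM) added 1 h before LPS (250 ng/mL) and ATP (1.25 mM) stimulation; lower signal means less secretion.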
DT40 TDP1 CPT = growth inhibition of DT40 Tdp1-/-;hTDP1 cells with camptothecin (screen for TDP1 inhibitors); chicken DT40 Tdp1-/-;hTDP1 cells + 20 nM CPT, ATP luminescence, 48 h; Potency, µM (series often up to 46.2 µM), for inactives: top-dose activity change, negative = growth inhibition, hits mostly inhibitors; 420,000 compounds, 12% hits; also: potency is read from the fitted curve at half-maximal effect; % is scaled to controls: 0 for no effect and ±100 for the full control effect; nearly all actives have a fitted effect of over 55% in size
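Chicken DT40 Tdp1-/- cells stably complemented with human TDP1 were seeded at 400 cells/well in medium containing 20 nM camptothecin, exposed to pin-transferred compounds, and grown at 37 °C for at least 48 hr. Viability was read as ATP luminescence.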
DT40 TDP1 no CPT = qHTS for Inhibitors of human tyrosyl-DNA phosphodiesterase 1 (TDP1): qHTS in cells in absence of CPT | Potency, µM (series often up to 46.2 µM), inactives show at the top dose activity change, negative = growth inhibition, usual class: inhibitors | DT40 Tdp1-/- hTDP1 cells, no CPT, ATP luminescence, 48 h | 420,000 compounds, 15% hits | AID 686978, 2013; also: potency is read from the fitted curve at half-maximal effect; % is scaled to controls: 0 for no effect and ±100 for the full control effect; nearly all actives have a fitted effect of over 55% in size
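Camptothecin absent (DMSO only). Human TDP1-complemented DT40 knockout cells, 400 cells/well, 37 °C for minimum 48 hr; ATP measured via CellTiter-Glo, 30 min dark incubation, luminescence.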
TGFb inhibitor = TGF-b pathway inhibition; HepG2 CAGA-GFP TGF-b/SMAD3 reporter, GFP fluorescence, 18 h; TGF-beta stimulated, 500 pg/mL final; Potency, µM (highest dose often 46.1 µM), inactives show at the top dose activity, negative = inhibition, usual class: inhibitors; 410,000 compounds, 1.2% hits; also: potency is read from the fitted curve at half-maximal effect; % is scaled to controls: 0 for no effect and ±100 for the full control effect; nearly all actives have a fitted effect of over 65% in size
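First, reporter cells (HEPG2 CAGA-GFP) rested 2 h at 37 degrees C. Next, compounds were pinned in and TGF-beta added to 500 pg/mL final. After 18 h, GFP was imaged per cell and summed per well.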
The depositor's hits bear a star; ? = inconclusive; · = no result given; [ ] = dose if it differs, or a comment. This is a sample that favours compounds with a hit; in the whole collection about 19% have one here. Unless noted, calls follow the shape of the dose curve; as a rule, active = well fitted curve in the direction sought with a large enough effect; inconclusive = small, poorly fitted or top-dose-only effect, or another doubt; inactive = no such curve, though single readings can be large; an effect the other way counts as inactive or inconclusive.

SMILES | TDP1 inh | HepG2 viability | IL-1B inflam inh | DT40 TDP1 CPT | DT40 TDP1 no CPT | TGFb inhibitor
CCc1ccc(NC(=O)C2CCCN2c2nn3c(=O)cc(C)nc3s2)cc1 (centres undefined) | · | 1% | 20 | -12% | ? | 10%
CCCCOc1ccc(C(=O)N/C(=C/c2cccc([N+](=O)[O-])c2)C(=O)O)cc1 | 2% | 0% | -62* | -7% | -26% | 2%
O=C(NNC(=O)c1ccccc1O)c1ccc(S(=O)(=O)Nc2ccccc2)cc1 | 0% | -30% | 45 | ? | 16µM* | -24%
Cc1cc(C)cc(NC(=O)c2cn3c4c(ccc(Cl)c4c2=O)OC(C)C3)c1 (centres undefined) | -1% | -16% | · | -1% | -4% | 1%
CS(=O)(=O)c1ccc2nc(NC(=O)CS(=O)(=O)c3ccc(Cl)cc3)sc2c1 | 3% | -5% | · | -23% | ? | 0%
Cc1ccc(Nc2nnc(SCC3CCCCO3)s2)cc1 (centres undefined) | 1% | -20% | -7 | -2% | ? | -3%
COc1ccc(NC(=O)CSc2nnc(NC(=O)NC3CCCCC3)s2)cc1OC | -3% | -10% | · | ? | ? | -8%
COc1cc(O)c(C(=O)/C=C/c2ccccc2)c(O)c1 | 8%[21 µM] | · | · | · | · | ·
OCc1cn(-c2ccc(Cl)cc2)nn1 | 0% | -7% | 1 | 1% | -8% | -4%
COc1cc(OC)cc(C(=O)Nn2cc(C(=O)Nc3ccc(F)cc3F)c3ccccc3c2=O)c1 | 3% | -21% | -21 | 13µM* | ? | ?
Cc1cc(Cl)ccc1OCC(=O)N(Cc1ccc(N(C)C)cc1)CC1CCCO1 (centres undefined) | 12% | -30% | · | ? | 26µM* | ?
CCc1nc2nc(C)cc(Nc3cccc(C)c3C)n2n1 | 0%[12.3 µM] | -5% | · | ? | -16% | -1%
CC(=O)Nc1cc(-c2nc3ccccc3o2)ccc1Cl | · | -23% | 15 | 11% | -10% | 2%
O=C(CCCOc1ccc(Cl)cc1Cl)N/N=C/c1ccccc1O | 3% | -34% | 0 | 5.2µM* | 5.2µM* | ?
COc1ccc(/C=C2\OC(=O)c3c(OC)cccc32)cc1OC | -2% | 2% | ? | -28% | ? | 0%
CCOc1ccc(CCNC(=O)C2CC(C)=CCC2C(=O)O)cc1OCC (centres undefined) | · | 3% | 8 | 0% | ? | 0%
COc1ccc(NC(=O)CN(C)C(=O)c2cccc(S(=O)(=O)N3CC4(C)CC3CC(C)(C)C4)c2)cc1 (centres undefined) | 6% | -3% | -72* | ? | ? | 7%
Cc1ccccc1N=Nc1c(C)[nH]n(C(N)=S)c1=O | 6% | -18% | 0 | 1.2µM* | 1.2µM* | ?
COc1cccc(/C=N/Nc2nnc(C)n2N)c1O | · | -154% | 7 | ? | 21µM* | 7.9µM*
Cc1cccc(NC(=O)C2CCN(S(=O)(=O)c3ccc4c(c3)C(C)(C)C(=O)N4C)CC2)c1C | · | 2% | -7 | ? | ? | 0%
COc1cccc(-c2sc3ccccc3c2-c2ccc(OCCN3CCCC3)cc2)c1 | 10% | 20µM* | -23 | 9.2µM* | 8.2µM* | ?
COc1ccc(C2=NN(C(=O)CSc3ncccn3)C(c3ccc(C)cc3)C2)cc1 (centres undefined) | 5% | -23% | -1 | ? | 18µM* | ?
O=c1c([N+](=O)[O-])c(N2CCCC2)c2ccccc2n1-c1ccccc1 | 1% | 8% | -19 | -5% | -24% | 1%
Cn1nc(C(C)(C)C)cc1C(=O)O | 1% | 7% | 3 | 0% | 0% | 3%
CCN1C[C@@H]2[C@@H]3C(=O)N(C)C(=O)[C@@H]3[C@](CC)(C(=O)OC)N2C1=NCc1ccccc1 | · | 1% | 12 | 13% | 5% | 3%
SMILES | TDP1 inh | HepG2 viability | IL-1B inflam inh | DT40 TDP1 CPT | DT40 TDP1 no CPT | TGFb inhibitor
COc1ccccc1CNC(=O)c1cnn(-c2nccc(-c3cccs3)n2)c1C | · | · | · | 18µM* | ? | ·
CCN(CC)CCNC(=O)c1ccc(NC(=O)c2ccc(Cl)c(S(=O)(=O)N3CCCCCC3)c2)cc1 | · | -78% | -104* | ? | ? | ?
CCOC(=O)[C@]12CCC=C1N(Cc1ccc(Cl)cc1Cl)C(=O)[C@H](CC(=O)NCc1ccc(OC)c(OC)c1)C2 | · | · | -22 | 16µM* | ? | ·
COc1cccc(C2CC(=O)Nc3cc4c(cc32)OCCO4)c1OC(C)C (centres undefined) | 6% | -4% | 11 | ? | ? | -20%
CCOc1ccc(NC(=O)Cn2cc(C(=O)c3cccs3)c3ccccc32)cc1 | 6% | -17% | · | ? | ? | -28%
COCCNC(=O)CN1C(=O)c2cccnc2Sc2ccccc21 | 10% | -3% | · | -28% | -20% | 17%
CCCCn1c(-c2cccnc2)nc2cc3[nH]c(=O)c(C(C)C)nc3cc21 | · | -22% | 4 | 18µM* | 15µM* | 1%
COc1ccc(-n2ncc3c(=O)n(CC(=O)N4CCCc5ccccc54)cnc32)cc1 | 3% | 0% | -7 | ? | 23µM* | 39%
CN(C)c1ccc(/C=C/c2ccc3cc(F)ccc3n2)cc1 | · | -21% | · | ? | 10µM* | 0%
Cc1ccc(C)c2c1[nH]c1ccccc12 | 2% | -26% | 15 | -19% | -15% | 5%
Cc1ccc(S(=O)(=O)n2nc(-c3ccc(Cl)cc3)nc2NCc2ccc(F)cc2)cc1 | 0% | -2% | · | · | · | 3%
O=C(/C=C/c1cccc2ccccc12)c1ccncc1 | 8% | 11µM* | -82* | 21µM* | 15µM* | 11µM*
CN(CC(=O)Nc1cccc(F)c1)C(=O)c1cccc(S(=O)(=O)N2CCN(Cc3ccccc3)CC2)c1 | · | -22% | 9 | 8.2µM* | 8.2µM* | ?
